Experimental findings from PubChem BioAssay (EPA / NIEHS) are described below.

Records with an inconclusive call do not appear. Activity calls are given as the source filed them. The calls were made as follows: active = hit-call score of the fitted dose curve at least 0.9, where 1 is the maximum; inconclusive = response in the unintended direction; inactive = score below 0.9.

Chain of human Thyroid Receptor alpha (THRa1), THRA (gene 7067) (P10827 whole entry, looked up): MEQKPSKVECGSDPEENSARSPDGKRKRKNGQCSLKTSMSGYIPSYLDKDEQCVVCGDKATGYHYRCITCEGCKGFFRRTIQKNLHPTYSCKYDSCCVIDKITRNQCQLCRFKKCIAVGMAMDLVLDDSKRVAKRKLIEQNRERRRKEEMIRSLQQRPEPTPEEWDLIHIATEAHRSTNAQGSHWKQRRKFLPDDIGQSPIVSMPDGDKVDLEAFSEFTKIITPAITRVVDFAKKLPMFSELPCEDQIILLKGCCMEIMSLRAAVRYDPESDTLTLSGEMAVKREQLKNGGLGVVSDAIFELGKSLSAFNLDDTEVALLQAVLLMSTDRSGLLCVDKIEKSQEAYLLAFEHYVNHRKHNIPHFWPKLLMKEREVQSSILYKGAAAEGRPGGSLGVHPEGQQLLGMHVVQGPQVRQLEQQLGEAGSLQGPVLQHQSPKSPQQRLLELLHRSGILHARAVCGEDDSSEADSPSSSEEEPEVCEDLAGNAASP

For the assay, the target named is human Thyroid Receptor alpha (THRa1), THRA (gene 7067) (UniProt P10827). Nature of the assay: ATG_THRa1_TRANS: Attagene TRANS-FACTORIAL HepG2 Assay for human Thyroid Receptor alpha (THRa1) (AID 2283014). How it is done:
ATG_TRANS is a cell-based, multiplexed-readout assay that uses HepG2, a human liver cell line, with measurements taken at 24 hours after chemical dosing in a 24-well plate.ATG_THRa1_TRANS is one of 30 assay component(s) measured or calculated from the ATG_TRANS assay. It is designed to make measurements of mRNA induction, a form of inducible reporter, as detected with fluorescence intensity signals by Reverse transcription polymerase chain reaction (RT-PCR) and Capillary electrophoresis technology.Data from the assay component ATG_THRa1_TRANS was analyzed into 1 assay endpoint. This assay endpoint, ATG_THRa1_TRANS, was analyzed in the positive analysis fitting direction relative to DMSO as the negative control and baseline of activity. Using a type of inducible reporter, measures of mRNA for gain-of-signal activity can be used to understand the reporter gene at the transcription factor-level as they relate to the gene THRA. Furthermore, this assay endpoint can be referred to as a primary readout, because this assay has produced multiple assay endpoints where this one serves a reporter gene function. To generalize the intended target to other relatable targets, this assay endpoint is annotated to the nuclear receptor intended target family, where the subfamily is non-steroidal.
Human liver HepG2 cells are transiently transfected with multiple reporter transcription units (MRTUs) in 6-well plates using FuGene 6 reagent (Roche; 3 ml FuGene/1 mg DNA). The MRTU constructs are regulated by a cis-regulating element (promoter). […] A major difference between the CIS and TRANS system is that in CIS activities of endogenous TFs are measured, whereas the TRANS assay evaluates changes in activities of exogenous, chimeric NR-Gal4 proteins. […] At the end of 24 hour incubation, total RNA was isolated using TriZol reagent (Invitrogen). The isolated RNA is then reverse-transcribed using oligo(dT) primer and Mo-MLV reverse transcriptase (Invitrogen) with DNAse I (Ambion) treatment for 30 min. The one-tenth of the produced cDNA was amplified by PCR using Taq DNA polymerase (Invitrogen) and two reporter sequence-specific primers. The PCR products were fluorescently labeled by primer extension with 6-arboxyfluorescein (6-FAM) 5'-labeled reporter sequence-specific primer (2 min at 95 C, 20 s at 68 C and 10 min at 72 C) and these products were digested with 5U of HpaI (New England Biolabs) for 2h at 37 C. The fragments were purified using Qiaquick PCR columns (Qiagen), analyzed on an ABI 3130xL genetic analyzer (Applied Biosystems) with peak positions identified by using a set of X-rhodamine (ROX)-labeled MapMarker1000 molecular weight standards (BioVentures). The raw capillary electrophoresis data was processed using Attagraph software (Attagene).
As to `COC(=O)c1ccccc1S(=O)(=O)NC(=O)N(C)c1nc(C)nc(OC)n1`, the outcome was inactive.
As for `ClC1C(Cl)C(Cl)C(Cl)C(Cl)C1Cl` (configuration not stated), the result was inactive.
For `C[C@H]1[C@H](c2ccc(Cl)cc2)SC(=O)N1C(=O)NC1CCCCC1`, the compound was called inactive.
Consider `CCS(=O)(=O)c1cccnc1S(=O)(=O)NC(=O)Nc1nc(OC)cc(OC)n1`, for which the compound was classed as inactive.
Regarding `Oc1ccc(Cl)cc1Cc1ccccc1`, the call was inactive.
Then `CCCN(CCOc1c(Cl)cc(Cl)cc1Cl)C(=O)n1ccnc1`, with “inactive”; and `CCOC1Oc2ccc(OS(C)(=O)=O)cc2C1(C)C` (configuration not stated), with “inactive”; and `COC(=O)c1ccccc1CS(=O)(=O)NC(=O)Nc1nc(OC)cc(OC)n1`, with “inactive”.
Take `CC(C)OC(=O)Nc1cccc(Cl)c1`: the outcome was inactive.
With `N#Cc1c(Cl)c(Cl)c(Cl)c(C#N)c1Cl`, the compound was classed as inactive.
With `COC(=O)c1ccccc1S(=O)(=O)NC(=O)Nc1nc(C)nc(OC)n1`, the result was inactive.
The result for `O=[N+]([O-])/N=C1\NCCN1Cc1ccc(Cl)nc1` reads “inactive”; that for `CC1(c2ccc(Oc3ccccc3)cc2)OC(=O)N(Nc2ccccc2)C1=O` (configuration not stated), “inactive”; that for `CC(C)(C)C(O)/C(=C\c1ccc(Cl)cc1Cl)n1cncn1` (configuration not stated), “inactive”.
For the compound `O=S(=O)(O)C(F)(F)C(F)(F)C(F)(F)C(F)(F)C(F)(F)C(F)(F)C(F)(F)C(F)(F)F`, the result was inactive.
`CN1CSC(=S)N(C)C1`: the call was inactive.
The result for `CCOCN(C(=O)CCl)c1c(C)cccc1CC` reads “inactive”.
Take `O=[N+]([O-])c1c(Cl)c(Cl)c(Cl)c(Cl)c1Cl`: the result was inactive.
Consider `O=C(NC(=O)c1c(F)cccc1F)Nc1ccc(OC(F)(F)C(F)OC(F)(F)F)c(Cl)c1` (configuration not stated), for which the outcome was inactive.
Take `C#CCN1C(=O)COc2cc(F)c(N3C(=O)C4=C(CCCC4)C3=O)cc21`: the result was inactive.
Take `CC(C)(C)C(O)C(Oc1ccc(Cl)cc1)n1cncn1` (configuration not stated): the call was inactive.
Consider `COc1nn(CSP(=S)(OC)OC)c(=O)s1`, for which the compound was classed as inactive.
The result for `CCC(C)(C)C(=O)OC1=C(c2ccc(Cl)cc2Cl)C(=O)OC12CCCCC2` reads “inactive”; that for `Clc1ccccc1-c1nnc(-c2ccccc2Cl)nn1`, “inactive”.
Then `Cc1[nH]c(=O)n(C(C)(C)C)c(=O)c1Cl`, with “inactive”; and `CC1(C)C(C=C(Cl)Cl)C1C(=O)OC(C#N)c1ccc(F)c(Oc2ccccc2)c1` (configuration not stated), with “inactive”.
In the case of `Oc1cc(Cl)ccc1Oc1ccc(Cl)cc1Cl`, the outcome was inactive.
Turning to `Cc1cc(C)nc(NC(=O)NS(=O)(=O)c2ccccc2C(=O)OC2COC2)n1`, the call was inactive.
With `CC[C@H](C)[C@H]1O[C@]2(C=C[C@@H]1C)C[C@@H]1C[C@@H](C/C=C(\C)[C@@H](O[C@H]3C[C@H](OC)[C@@H](O[C@H]4C[C@H](OC)[C@@H](O)[C@H](C)O4)[C@H](C)O3)[C@@H](C)/C=C/C=C3\CO[C@@H]4[C@H](O)C(C)=C[C@@H](C(=O)O1)[C@]34O)O2` (tested in a mixture with another compound), the compound was called inactive.
As for `OCCOc1ccccc1`, the compound was classed as inactive.
The result for `CNC(=O)Oc1cccc(N=CN(C)C)c1` reads “inactive”; that for `CCC(C)(NC(=O)c1cc(Cl)c(C)c(Cl)c1)C(=O)CCl` (configuration not stated), “inactive”.
